Results published in PubChem BioAssay AID488789 (Broad Institute, 2010).
Entries with a potency or affinity are not part of this list. Results filed as inconclusive are left out. Activity calls are given as the source filed them.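 The calls were made as follows: active = samples whose fitted half-maximal inhibition concentration is no more than ten times the top valid dose tested; inconclusive = flat response between -70 and -30, or invalid curve fit; inactive = flat within 30 of zero, potency above limit, or signal rising.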

Target: Trypsin (Sus scrofa) (UniProt P00761)
Assay: trypsin protease activity blockade – biochemical, quenched peptide fluorescence, cherry-pick, selectivity assay for Rce1 protease inhibitor project, dose response (AID 488789);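 also: more negative means stronger trypsin inhibition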
Details: porcine trypsin, quenched peptide cleavage fluorescence; series mostly up to 10 µM; activity change, negative = inhibition: at the top concentration

Chain of Trypsin (Sus scrofa) (P00761 whole entry, looked up): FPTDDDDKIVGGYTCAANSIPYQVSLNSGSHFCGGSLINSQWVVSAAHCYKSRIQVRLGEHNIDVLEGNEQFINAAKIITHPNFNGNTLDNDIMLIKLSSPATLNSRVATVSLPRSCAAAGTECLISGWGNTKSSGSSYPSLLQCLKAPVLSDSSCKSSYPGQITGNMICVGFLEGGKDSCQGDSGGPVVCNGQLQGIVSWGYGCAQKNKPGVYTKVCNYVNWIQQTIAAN

Row | SMILES | activity change, negative = inhibition | outcome
1 | Oc1c(N=NC(=S)Nc2ccccc2F)c2ccccc2n1Cc1ccccc1Cl | -0.175% (inactive) | –
2 | O=C(O)CCc1ccc(-c2cccs2)n1Cc1ccco1 | 16.1% (inactive) | –
3 | CN(C(=O)c1ccc2c(c1)SC1=NS(=O)(=O)CCN12)C(c1ccccc1)c1ccccc1 | 7.2% (inactive) | –
4 | Cc1ccc(OCCn2c3ccccc3n3nc(C)c(=O)nc23)cc1 | -5.01% (inactive) | –
5 | Cc1cccc(OCCN2C(=O)C(=O)c3cc(C)ccc32)c1 | -0.333% (inactive) | –
6 | CCOC(=O)C1CCCN(C(=O)CCn2nnnc2CN2CCOCC2)C1 (configuration not stated) | 21% (inactive) | –
7 | Cc1ccc(-c2nc(CN3CCCCC3)cc(CN3CCCCC3)c2O)cc1 | -10.6% (inactive) | –
8 | Cc1ccc(Nc2nc(-c3ccc(S(=O)(=O)N4CCOCC4)cc3)cs2)cc1Cl | 3.37% (inactive) | –
9 | Cc1cc(N/N=C/c2ccc(O)c(C)c2O)nc(-c2ccccc2O)n1 | 7.21% (inactive) | –
10 | Cc1ccc(-c2cc3cccc[n+]3cc2-c2ccc(C)cc2)cc1 | 16.4% (inactive) | –
11 | Cc1cc(C)c2nc(N(CCCN(C)C)C(=O)c3ccc4c(c3)CCCC4)sc2c1 | -3.58% (inactive) | –
12 | COc1ccc(OC)c(/C=N/c2c(-c3ccc(O)c(OC)c3)nc3ccccn23)c1 | -7.37% (inactive) | –
13 | CC(C)c1cccc(OCC(=O)Nc2ccc(S(=O)(=O)Nc3ccccn3)cc2)c1 | 5.03% (inactive) | –
14 | O=C(NCC1CC1)c1cc(-c2ccccc2)nn1CC1CC(c2cccc([N+](=O)[O-])c2)=NO1 (configuration not stated) | 11% (inactive) | –
15 | Cc1ccc(C(=O)c2c3ccc(C(F)(F)F)cc3[n+]([O-])n2CCCC(N)=O)cc1 | 8.46% (inactive) | –
16 | COc1cccc2sc3ccc(C#CC4(O)CCCCC4)cc3c(=O)c12 | 6.34% (inactive) | –
17 | CCCCCCCCCCOC(=O)Cn1c(COc2ccccc2C)[n+](C)c2ccccc21 | 10.7% (inactive) | –
18 | Oc1c(N=NC(=S)Nc2ccccc2F)c2ccccc2n1Cc1ccccc1F | 2.08% (inactive) | –
19 | COCCCNC(=S)NCCNc1nc2cc(C)cc(C)c2cc1C#N | 1.37% (inactive) | –

Row | SMILES | activity change, negative = inhibition | outcome
20 | Cc1ccc(C(=O)c2c3ccccc3[n+]([O-])n2CCO)cc1 | -5.98% (inactive) | –
21 | CCN(CC)CCN(C(=O)c1cc2ccccc2cc1OC)c1nc2ccc(F)cc2s1 | -2.96% (inactive) | –
22 | CC(=O)OCC(=O)[C@@]12OC3(CCCC3)O[C@@H]1C[C@H]1[C@@H]3CCC4=CC(=O)C=C[C@]4(C)[C@@]3(F)[C@@H](O)C[C@@]12C | 17.7% (inactive) | –
23 | COc1ccccc1/C=C/C=N/NC(=O)CN1CCN(S(=O)(=O)c2ccc(C)cc2)CC1 | -1.16% (inactive) | –
24 | COc1cc(C(=O)OCC(=O)Nc2ccc(SC(F)F)cc2)cc(OC)c1OC | 1.57% (inactive) | –
25 | CC(=O)N(C)c1ccc(NC(=O)/C=C/c2ccccc2Cl)cc1 | 6.67% (inactive) | –
26 | CC1(c2ccc(OCC#N)cc2)C=C(c2ccc(OCC#N)cc2)n2nc(C(F)(F)F)nc2N1 (configuration not stated) | 5.89% (inactive) | –
27 | C/C=C(/C)C(=O)O[C@H]1[C@@H](O)c2c(ccc3ccc(=O)oc23)OC1(C)C | -4.87% (inactive) | –
28 | COc1ccc(Cl)cc1C(=O)Nc1ccc2c(c1)OCO2 | -2.45% (inactive) | –
29 | O=C(Nc1ccc(N2CCOCC2)c(Cl)c1)c1cc2ccccc2o1 | 8.34% (inactive) | –
30 | CN(C)c1ccc(/C=N/NC(=O)CNC(=O)c2ccco2)cc1 | 16% (inactive) | –
31 | CNC(=S)N/N=C/c1cn(Cc2c(F)cccc2Cl)c2ccccc12 | -10.5% (inactive) | –
32 | Cc1cc(=O)n2ccccc2c1C#N | 3.94% (inactive) | –
33 | CCOC(=O)C[n+]1ccc2c([nH]c3ccccc32)c1C | -8.14% (inactive) | –
34 | COc1ccc(-c2oc3ncn(Cc4ccco4)c(=N)c3c2-c2ccc(OC)cc2)cc1 | -23.5% (inactive) | –
35 | O=C(O)CCC(=O)c1ccc(-c2ccccc2)cc1 | 6.17% (inactive) | –
36 | COc1ccc(OC)c(Cc2nnc(CCC(=O)N3CCN(C4CCCC4)CC3)o2)c1 | -6.54% (inactive) | –
37 | NC(=NCCCCCCN=C(N)/N=C(\N)Nc1ccc(Cl)cc1)/N=C(\N)Nc1ccc(Cl)cc1 | – | inactive
